# The list is not random: actives were taken first. Their share in the collection is about 11%.
# HPGD block: qHTS Assay for Inhibitors of HPGD (15-Hydroxyprostaglandin Dehydrogenase) | 15-hydroxyprostaglandin dehydrogenase [NAD(+)] (Homo sapiens), P15428 | purified HPGD, NADH fluorescence kinetic, PGE2 substrate | Potency, µM, for the others: at the highest dose activity change, negative = inhibition, hits mostly inhibitors | 150,000 compounds, 4.3% hits | AID 894, 2007; also: potency is read from the fitted curve at half-maximal effect
#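 20 nM HPGD preincubated 15 min at room temperature with compound in 50 mM Tris-HCl pH 8, 0.01% Tween 20. Started with 1 mM NAD+ and 30 uM prostaglandin E2; NADH fluorescence (360/450 nm) read 5 times over 30-s intervals, last minus first.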
# ALDH1A1 block: qHTS Assay for Inhibitors of Aldehyde Dehydrogenase 1 (ALDH1A1); 220,000 compounds, 7.3% hits; Aldehyde dehydrogenase 1A1 (Homo sapiens), P00352; Purified ALDH1A1, NADH fluorescence, propionaldehyde substrate; Potency, µM (doses to about 75.3 µM), for inactives: top-dose activity, negative = inhibition, most hits filed as inhibitors;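 also: potency is read from the fitted curve at half-maximal effect; plate controls were no enzyme wells and a reference inhibitor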
# Target sequence (P00352 whole entry, looked up): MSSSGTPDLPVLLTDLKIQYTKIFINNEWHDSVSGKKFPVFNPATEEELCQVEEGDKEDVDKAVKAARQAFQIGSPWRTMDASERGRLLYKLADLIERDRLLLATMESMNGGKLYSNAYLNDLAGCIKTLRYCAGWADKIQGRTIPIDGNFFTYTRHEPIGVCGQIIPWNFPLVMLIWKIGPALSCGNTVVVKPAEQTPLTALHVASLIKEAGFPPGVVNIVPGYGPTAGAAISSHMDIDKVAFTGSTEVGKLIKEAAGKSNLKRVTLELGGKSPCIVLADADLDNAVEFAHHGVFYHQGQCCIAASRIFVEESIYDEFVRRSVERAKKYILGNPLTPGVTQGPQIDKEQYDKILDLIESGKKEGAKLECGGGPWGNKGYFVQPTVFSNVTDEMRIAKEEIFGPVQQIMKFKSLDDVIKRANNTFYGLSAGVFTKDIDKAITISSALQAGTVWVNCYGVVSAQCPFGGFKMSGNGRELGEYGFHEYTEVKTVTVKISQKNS
# PNC assembly inh: High Content Assay for Compounds that inhibit the Assembly of the Perinucleolar Compartment | activity change (PNC), negative = inhibition, % at 10 µM | 140,000 compounds, 3.1% hits | PC3M PTB-GFP, PNC prevalence imaging, 16 h; hits give low values;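 active = readout at or below -70, meaning at least 70% loss of cells showing the perinucleolar compartment, a nuclear body marking cancer cells; inconclusive = readout between -30 and a set limit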;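 also: plate controls were DMSO wells for no effect and camptothecin positive control wells for full effect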
#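 Compounds are pinned in duplicate onto adhered PC3M cells stably expressing GFP-tagged PTB and incubated 16 h at 37 C. Cells are then fixed, nuclei stained with Hoechst, and PNC-positive cells counted.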
# The depositor's hits bear a star; ? = inconclusive; / = not tested or not shown; ! = repeats disagree; [ ] = another dose, or the depositor's remark. Unless noted, calls follow the shape of the dose curve; as a rule, active = well fitted inhibition curve with a large enough effect (not every such curve was filed as active); inconclusive = small, poorly fitted or top-dose-only effect, or another doubt; inactive = no such curve, though single readings can be large or run the other way. Unless noted, % is scaled to controls: 0 for no effect and ±100 for the full control effect.
SMILES,HPGD block,ALDH1A1 block,PNC assembly inh
CC(C)n1c(SCC(=O)Nc2nc3c(s2)CCCC3)nc2c1c(=O)n(C)c(=O)n2C,-15.6%,-21.9%,-100.0*
Cc1ccc(S(=O)(=O)N(C)C)cc1NC(=O)c1cc(C(C)(C)C)nn1Cc1ccccc1,/,4.47µM*,/
Cc1oc(-c2ccccc2)nc1CS(=O)CC(=O)N1CCc2ccccc2C1 (centres undefined),?,25.1µM*,22.3
CC(C)N1CCC(=NNc2ccc(S(=O)(=O)N3CCOCC3)cc2[N+](=O)[O-])CC1,-8.2%,28.2µM*,-4.1
C=CCn1cc(C(C)=O)c(=O)[nH]c1=O,/,9.8%,/
O=C(CCCNS(=O)(=O)c1cccc2nsnc12)NCc1ccc(Cl)cc1,-8.2%,?,-11.3
Cn1c(CNC(=O)c2ccc(Cl)c(Cl)c2)nnc1SCC(=O)Nc1sc2c(c1C#N)CCCC2,-22.4%,-16.9%,61.6
Cc1ccc(CNC(=O)CSc2c3c(nc4cc(Cl)ccc24)CCCC3)o1,?,20µM*,?
O=C(O)/C=C/C(=O)N(Cc1ccccc1)Cc1ccco1,-1.9%,0.2%,2.9
CCN(CC)C(=O)C1CCC(CNS(=O)(=O)c2cccc3cccnc23)CC1 (centres undefined),7.94µM*,?,74.9
CCN(CC)C(=O)Cc1c(OC)ccc2cc(Br)ccc12,/,-4.3%,/
COc1cccc2c1C(=O)c1c(O)c3c(c(O)c1C2=O)C[C@@](O)(C(=O)CO)C[C@H]3O[C@H]1C[C@@H](N)[C@H](O)[C@@H](C)O1.[W],-3.0%,-10.6%[13.5 µM],/
Clc1ccccc1-c1nnc(-c2ccccc2Cl)o1,15.8µM*,-9.0%,19.1
CCn1cc(CNC(=O)c2cccc([N+](=O)[O-])c2)cn1,-1.0%,25.1%,26.4
S=C(NC1CCCCC1)c1ccc2c(c1)OCO2,20µM*,?,17.4
COc1ccccc1C(=O)NC(=Nc1nc2ccccc2o1)NC(=O)c1ccccc1OC,-23.9%,-4.6%,-82.5*
Cn1c(=O)c2c(nc(N3CCC(C(N)=O)CC3)n2CCSc2nc3ccccc3s2)n(C)c1=O,-2.5%,2.2%,5.9
Cc1ccc(-n2c(O)c(C=NCc3ccccn3)c3ccccc3c2=O)cc1C,-7.5%,-11.1%,27.4
COc1ccc(Cl)cc1NC(=O)C(C)N(C)Cc1cccc(Cl)c1Cl (centres undefined),/,-4.0%,-101.1*
COc1ccnc(CSC(N)=Nc2cccc(C(F)(F)F)c2)c1,-13.3%,20µM*,18.2
CCCCCCn1c(CN2CCN(Cc3ccccc3)CC2)nc2c1c(=O)n(C)c(=O)n2C,-8.9%,?,?
COc1ccc(CC2(CO)CCN(Cc3nc(C(C)C)cs3)CC2)cc1,/,2.5%,/
CCOC(=O)N/N=C(C)/C=C/c1ccccc1,1.5%,1.5%,?
Cc1cccc(NC(=O)Cn2c(/C=C/c3ccccc3)nc3ccccc32)c1,/,?,31.3
COc1cccc([C@@H]2Oc3ccc(OC)cc3/C(=N/O[C@@H](C)CN3CCCCc4nc(C)c(C)cc43)[C@@H]2O)c1,/,10.2%[13.5 µM],/
SMILES,HPGD block,ALDH1A1 block,PNC assembly inh
Cc1ccc(Cn2c(SCCN3CCCCC3)nc3c2c(=O)[nH]c(=O)n3C)cc1,28.2µM*,?,?
COc1cccc(CNC(=O)C2=Cc3cccc(OC)c3OC2)c1,/,-6.2%,/
Cc1ccc2c(c1)Oc1ccccc1C=C2C(=O)O,/,-5.2%,/
O=C(/C=C/c1ccc2c(c1)OCO2)NCCSCc1c(Cl)cccc1Cl,?,?,-21.4
CC(/C=C/C=C(C)/C=C/C(=O)O)=C\C=C\C=C(C)\C=C\C=C(C)\C=C\C(=O)O,-20.9%,31.6µM*,/
Cc1cccc(-n2cc(-c3ccccc3)c3c(N4CCOCC4)ncnc32)c1,/,17.8µM*,/
COc1ccc(-c2nc(-c3ccccn3)nc(N3CCN(C)CC3)c2C#N)cc1,/,14.1µM*,/
CCCCc1cc2c(cn1)C(=O)C(C)(OC(C)=O)C(=O)C2 (centres undefined),-3.5%,1.26µM*,/
CCOC(=O)N1CCN(C(=O)c2ccc3c(c2)sc2nc(-c4ccc(OC)cc4)cn23)CC1,-23.2%,?,17.9
CCOC(=O)C1=C(c2ccccc2)NC(=S)NC1c1ccc(Cl)c([N+](=O)[O-])c1 (centres undefined),-23.9%,0.708µM*,-22.2
Cc1ccc(SCC2=NN(c3nc(C)cc(C)n3)C(=O)C2)cc1,/,-1.5%,/
CCNc1nc(CSc2ccccc2)nc2sc(C)c(C)c12,/,?,-0.4
CC1=C(C(=O)OC(C)(C)C)C(c2cccs2)NC(=O)N1 (centres undefined),-1.0%,?,-95.0*
O=C(Nc1ccc2cn[nH]c2c1)c1ccc(Cl)c(S(=O)(=O)N2CCOCC2)c1,-16.1%,4.8%,-24.4
C/C(=N\NC(=O)COc1ccc(C(C)(C)C)cc1)c1ccc(N2CCOCC2)cc1,?,?,51.3
CCOc1ccc2nc(SCC(=O)c3ccc(Cl)s3)sc2c1,?,4.1%,?
O=C(Nc1ccc(O)c2c(=O)cc(-c3ccccc3Cl)oc12)c1cccc(Cl)c1,-10.3%,9.1%,-80.0*
C/C(=N\NC(=S)Nc1ccc(F)cc1)C1CC1,0.0%,15µM*,?
Cc1onc(-c2c(Cl)cccc2Cl)c1C(=O)ONC(=O)c1cc(C(F)(F)F)cc(C(F)(F)F)c1,/,-3.3%,/
CCOc1ccc(N=Nc2c(=O)[nH]n3c(=O)c4c([nH]c23)CCCC4)cc1,?,3.8%,-27.5
O=C(c1ccco1)N(Cc1cccs1)C1CCS(=O)(=O)C1 (centres undefined),-6.4%,-4.6%,38.5
CCOc1ccc(C(=O)Nc2ccc(NC(=O)c3ccco3)c(Cl)c2)cc1Cl,?,?,28.1
COc1cccc(NC(=O)N2CCC(n3nnc4ccccc43)CC2)c1,/,2.4%,/
CC(=O)c1cccc(NC(=O)Cn2nc(-c3ccccc3Cl)ccc2=O)c1,/,4.1%,/
CC(C)(C)c1ccc(CS(=O)CC(O)CO)cc1 (centres undefined),1.7%,4.5%,-28.8
SMILES,HPGD block,ALDH1A1 block,PNC assembly inh
CCC(=O)Nc1ccc(Cl)c(NC(=O)c2cccc(OC)c2)c1,/,-9.6%,/
CNC(=S)N/N=C(\C)c1ccc(C)c(C)c1,-17.3%,?,21.7
CCCCc1nc2c(c3c1C[C@H](C)OC3)CN(S(=O)(=O)c1ccc(C#N)cc1)CC2,-3.9%,13.8%[13.5 µM],/
CN(Cc1cn(Cc2ccccc2)nc1-c1ccc2c(c1)OCO2)Cc1nccn1C,/,3.8%,/
CCOC(=O)c1ccc(Oc2nc(OC)cc(OC)n2)cc1,/,-1.3%,/
CC(=O)Nc1ccc(NC(=O)CNS(=O)(=O)c2ccc(C)cc2)cc1,7.5%,-12.2%,30.1
CC1CCC(C(C)C)C(OC(=O)COC(=O)c2ccc(=O)[nH]c2)C1 (centres undefined),-11.0%,5.1%,?
CCC1(CC)NC(=O)N(CC(=O)N2N=C(c3ccc(Cl)cc3)CC2c2ccco2)C1=O (centres undefined),/,10.2%,/
CC(=O)Nc1nc(SCc2ccc(Cl)cc2Cl)n[nH]1,1.3%,-2.6%,?
O=C(Nc1ccccc1)c1ccccc1NC(=O)C1CCCCC1,-25.9%,-1.5%,52.4
CCC(=O)NC(=S)Nc1cccc(NC(=O)c2ccc(Cl)cc2Cl)c1,-16.9%,?,-13.7
Cc1cc([N+](=O)[O-])nn1CCCC(=O)O,/,-8.2%,/
COc1cc(NS(=O)(=O)c2ccc(NC(=O)c3ccco3)cc2)nc(OC)n1,-5.3%,1.6%,-82.2*
